Data reported in ChEMBL document CHEMBL4513216, “Probing the Open Global Health Chemical Diversity Library for Multistage-Active Starting Points for Next-Generation Antimalarials” (ACS Infect Dis, 2020).
Hit rate of the full screen: of about 68,000 compounds, about 2,700 (4%) showed an effect of 50% or more. The sample as a whole holds a higher share of strong results than the screen did.

system: Plasmodium berghei; assay: Screen against P. berghei liver stage (PbLuc), transformed with Luciferase, at 2uM; type: functional, HepG2; conditions: tested at 2 uM

| Structure (SMILES) | INHIBITION |
| --- | --- |
| C1CCCN(c2nc(C3CC3)no2)CC1 | 28.02% |
| COCC(=O)N1CCCCC1c1ccnc(Nc2cnccn2)n1 (stereo not drawn) | 11.55% |
| CC(NCC1CCN(CCO)CC1)c1ccc(F)c(Cl)c1 (stereo not drawn) | -111.19% |
| c1ccc(C2CCCN(Cc3cc4n(n3)CCNC4)CC2)cc1 (stereo not drawn) | 9.57% |
| O=C1CCC(c2ccccc2)(c2ccccc2)CN1CCO | 22% |
| Cc1nccn1C1CCCN(C(=O)c2ccc3c(c2)CCC3)C1 (stereo not drawn) | -33.61% |
| Cc1nc(C)n(C2CCCN(C(=O)c3ccc4c(c3)COC4)C2)n1 (stereo not drawn) | 2.08% |
| Cc1csc(C(C)(C)NCCOc2ccc(CC#N)cc2)n1 | 30.06% |
| COc1ccc(C(=O)N2CCC(Nc3cccnn3)CC2)c(F)c1 | -33.22% |
| O=C(CC1CCCC1)N1C[C@@H]2C[C@@H]1CN2 | 30.4% |
| CNc1ncc(C(=O)N2CCOC(C(=O)NC3CCCC3)C2)cn1 (stereo not drawn) | 8.75% |
| O=C(Nc1cccc2c1CCCC2)c1cccnc1N1CCCNCC1 | 65.7% |
| CN1CCN(C(=O)c2cnsn2)c2ccc(F)cc21 | 36.24% |
| Cc1nc(CN(C)C2CCN(Cc3nc4ccccc4s3)C2)no1 (stereo not drawn) | -75.02% |
| CC(C)c1nc2c(n1C)CCN(CC(=O)Nc1cccnc1)C2 | -14.17% |
| Cc1cc(C)c2c(N(C)CC3CCOC3)ncnc2n1 (stereo not drawn) | 27.73% |
| COCCC1COC2(CCN(C(=O)c3ccccc3)CC2)C1 (stereo not drawn) | -40.63% |
| Cc1nc2cc(O)nn2c(C)c1CCC(=O)NCCCC(C)C | 37.68% |
| CCS(=O)(=O)N1CCc2c(nc(C3CCCN3)nc2NC)C1 (stereo not drawn) | 40.35% |
| NCc1cccc(-c2cccnc2C(=O)NCCN2CCCC2)c1 | 1.07% |
| CC(NC(=O)c1ccc(=O)n(C)c1)c1ccccc1-n1cccn1 (stereo not drawn) | 51.64% |
| CN(C)CC(=O)N1CCC2(CC1)COCCN(Cc1ccncc1)C2 | 32.66% |
| Cc1cnn(CC(C)NCc2nc(-c3ccoc3)no2)c1 (stereo not drawn) | 59.68% |
| COc1ccc(C(=O)C2CCCN(c3cc(N)ncn3)C2)c(C)c1 (stereo not drawn) | 16.32% |
| CCOc1cccc2c1OCC(=O)N(c1ccc(N(C)C)cc1)C2 | 43.74% |
| CC(C)NC(=O)N1CCCCC1c1nnc2n1CCNC2 (stereo not drawn) | -15.93% |

| Structure (SMILES) | INHIBITION |
| --- | --- |
| Cc1cnc(N)c(C(=O)C2CCN(C(=O)c3ccccc3F)CC2)c1 | 21.37% |
| Cc1ccc2cc(CN(C)Cc3nccs3)c(=O)[nH]c2c1 | -0.38% |
| O=C(c1c[nH]cn1)N1CCCn2c(CN3CCCCC3)nnc2C1 | 51.26% |
| N#Cc1ccc(SCCCO)c(F)c1 | -22.89% |
| Cc1ncn(-c2cc(N3CCN(S(C)(=O)=O)CC3)ncn2)c1C | 43.28% |
| O=C(NCC1OCCc2cn(CC3CCOCC3)nc21)c1ccsc1 (stereo not drawn) | -40.44% |
| COc1c(C2CCCN2CC(=O)N(C)Cc2ccco2)c(C)nn1C (stereo not drawn) | 5.39% |
| CC(C)NC(=O)[C@@H]1C[C@H](N)CN1C(=O)c1cc2c([nH]c1=O)CCCC2 | -34.26% |
| CC(=O)N1CCC(Oc2ccc(C#N)cn2)CC1 | -1.02% |
| O=C(Nc1cccc(CNCc2cccnc2)c1)C1CCCC1 | 14.53% |
| CC(C)Oc1ncccc1CNC(=O)N1CCOCC1 | -10.84% |
| c1cncc(CN2CCn3cc(Cn4cccn4)nc3C2)c1 | 15.39% |
| CC(C)NC(=O)N1CCN(CC2CC2)CC2(CC(=O)N(C)C2)C1 (stereo not drawn) | 49.9% |
| CCn1cc(CN2CCc3nc(-c4ccccn4)nc(O)c3C2)cn1 | 57.4% |
| COc1cc(N2C[C@@H]3COC[C@]3(C(=O)NCc3ccccn3)C2)ncn1 | -23.31% |
| CCN(CC)C(=O)CN(C)CCn1nc2ccccn2c1=O | 8.88% |
| CCn1ccnc1CN1CCN(c2nccc(OC)n2)CC1C (stereo not drawn) | 72.05% |
| CCn1c(CN2CCCC2)nnc1C1CCN(Cc2ccncc2)CC1 | 54.41% |
| CCN(C)C(=O)c1ccc2c(c1)C(c1nc[nH]n1)CN2S(C)(=O)=O (stereo not drawn) | 53.55% |
| COCCn1/c(=N\C(=O)CN(C)S(C)(=O)=O)sc2cc(Cl)ccc21 | 52.05% |
| Cc1noc([C@@H]2C[C@H]3CN(C(=O)C4CCN(C)CC4)C[C@H]3O2)n1 | 33.12% |
| Cc1noc(C)c1C(=O)N1CCC(c2[nH]ncc2S(C)(=O)=O)C1 (stereo not drawn) | 13.58% |
| COc1ccc(F)cc1CN1CCCC(c2cc(C(N)=O)[nH]n2)C1 (stereo not drawn) | 30.91% |
| Cn1ccc(NC(=O)CN2C[C@@H]3CC[C@H]2CN(Cc2ccccn2)C3)n1 | 52.98% |
| O=C(Cc1c[nH]c2ccccc12)N1CCC(Nc2cccnn2)CC1 | -32.2% |
| Cc1ccc(CN2CCC3(CCC(C(=O)N(C)C)O3)CC2)o1 (stereo not drawn) | 5.14% |

| Structure (SMILES) | INHIBITION |
| --- | --- |
| CC(C)c1ccc(CN2C(=O)C3(CCNCC3)Nc3ccccc32)cc1 | 6.72% |
| Cc1cncc(C(=O)N2CCCC(O)(CN3CCCC3)C2)c1 (stereo not drawn) | -22.01% |
| COc1cc(C)c(S(=O)(=O)CC(=O)N(C)C2CC2)cc1OC | 51.87% |
| CC(NC(=O)c1sccc1C1CC1)c1ccc2c(c1)CC(=O)N2 (stereo not drawn) | 51.14% |
| COc1ccc(N2CCC(N3CCOC(C(F)(F)F)C3)CC2)cc1 (stereo not drawn) | 10.95% |
| CCOc1ccc(NC(=O)N2CCOC(C(N)=O)C2)cc1C (stereo not drawn) | 6.22% |
| COc1cccc(C(=O)Nc2ccc(OCCC(N)=O)cc2)c1OC | -20.19% |
| CSc1nccc(NCc2cc3n(n2)CCCN(C(=O)C2CCC2)C3)n1 | -36.65% |
| COc1c(CNCc2ccc(C(=O)N3CCCC3)cc2)c(C)nn1C | -36.39% |
| O=C(C1CCCc2[nH]ncc21)N1CCCC2(C1)OCCO2 (stereo not drawn) | 64.92% |
| CS(=O)(=O)N[C@@H]1CCO[C@]2(CCN(C(=O)c3cnccn3)C2)C1 | 9.14% |
| Cc1cc(CN2CCc3nc(C(C)C)nc(O)c3CC2)c(C)s1 | 23.7% |
| Cc1cnc(CNC(=O)[C@@]23CCO[C@@H]2CCN(C2CCCC2)C3)cn1 | -7.71% |
| OC1(CNc2ccccc2)CCNCC1 | 51.61% |
| Cc1ccc(N(Cc2ccco2)C(=O)Cc2cc(=O)n(C)[nH]2)cc1 | -12.06% |
| Cn1cc(CN2CC[C@H]3O[C@H](C(=O)Nc4cnccn4)CC[C@H]32)cn1 | -20.89% |
| CC(C)(C)CC(=O)NC[C@H]1OC[C@@H](NCc2ccccn2)[C@@H]1O | 16.43% |
| CC(=O)N1CCC(C(=O)NCCN2CCCCC2)CC1 | 18.97% |
| Cc1ccc(CC(=O)N2CCCN(Cc3nccn3C)CC2)cn1 | 5.72% |
| CNc1cncc(C2CCCN2S(=O)(=O)c2ccc(F)cc2)n1 (stereo not drawn) | 2.8% |
| CC(C)c1nnc2n1CCN(Cc1csc(-c3cnn(C)c3)n1)C2 | 47.25% |
| Cc1nnc(CN(C)Cc2ccc(C(=O)Nc3sccc3C#N)cc2)o1 | 33.9% |
| Cc1cnn(CC2CCCN2c2ncnc3ccsc23)c1 (stereo not drawn) | 53.33% |
| CC(C)c1nc(CSc2nnc(-c3cccs3)n2CC(N)=O)no1 | 51.4% |
| CC(C)(C)c1csc(CNC(=O)C2NCCc3[nH]cnc32)n1 (stereo not drawn) | 12.08% |
| Cn1ccnc(Sc2ccc(O)cc2)c1=O | -31.15% |

| Structure (SMILES) | INHIBITION |
| --- | --- |
| CCn1cc(S(=O)(=O)Nc2nc3c(s2)CCCC3)cn1 | 23.02% |
| Cc1ccc(-c2cc(CNC(=O)N3CCC(N(C)C)CC3)on2)cc1 | 23.24% |
| CCc1ncc2c(n1)CN(CC(=O)Nc1nncs1)CC2 | 21.12% |
| CN(Cc1nnnn1C1CC1)c1cccc2ccccc12 | 4.86% |
| COc1ccc(NS(=O)(=O)C=c2[nH]c(=O)n3cccc3c2=O)cc1Cl | 1.52% |
| CC(C)C(=O)NCc1ccccc1NS(=O)(=O)c1ccccc1 | -1.56% |
| c1cncc(O[C@H]2CC[C@H]3[C@H]2OCCN3C2CCCC2)c1 | -74.01% |
| O=C(NCc1nnc2n1CCCCC2)N1CCC2(CCCCC2)C1 | 55.36% |
| COCCN(C)CC(=O)N1C[C@@H](NC(C)=O)[C@H](c2ccc(OC)cc2)C1 | 53.13% |
| Cc1nc(N2CCN(C)CC2)ncc1C(=O)N1CCCCCC1 | -15.75% |
| Cc1nnc2n1CCN(Cc1nc(-c3ccoc3)no1)C2 | -25.13% |
| COCC(=O)N1CCC2(CC1)COC(COCc1ccccn1)C2 (stereo not drawn) | 37.41% |
| CCCn1ccc2cc(NC(=O)NCCn3cnnc3CC)ccc21 | 12.58% |
| Cc1cccc(N2CCC3(CCCN3Cc3c(C)nn(C)c3C)CC2)n1 | -28.5% |
| c1ccc(-c2nc(CN3CCn4c(nnc4C4CC4)C3)cs2)cc1 | 34.39% |
| CN1CCN(C(=O)[C@H]2CC[C@@H]3[C@@H](CCN3Cc3nccs3)O2)CC1 | 1.78% |
| Cc1nc(C)n(CC2CCCN2Cc2ncc(C(C)(C)C)o2)n1 (stereo not drawn) | -39.72% |
| CN1CCCN(S(=O)(=O)c2cccc(C(=O)N3CCCCCC3)c2)CC1 | 54.75% |
| CN(CCc1ccccn1)CCc1nccs1 | 15.84% |
| CCc1cnc(CN(C)C2CCN(CCc3ccccn3)C2)o1 (stereo not drawn) | -3.88% |
| CCc1cnc(C)nc1N(C)CCCc1cnn(C)c1 | -32.88% |
| CN1CCN(CCCNC(=O)CCc2nc3cc(Br)cnc3[nH]2)CC1 | 12.87% |
| c1cc(CN2CCC3(CC2)COC(COCC2CC2)C3)cs1 (stereo not drawn) | -9.14% |
| CCC=C(C)C(=O)NCc1ccnc(OC2CCOCC2)c1 | 4.54% |
| Cc1noc(C)c1CS(=O)(=O)CC(=O)NCCc1cccs1 | -49.96% |
